Reference: PubChem BioAssay
Values without a mark were called inactive. Where a call stands in place of a potency, no number is given. For some of these results: Potency and affinity values are given separately. Calls of active or inactive are those of the source. Unless noted, no rule for the calls is given here.

What was measured:
[1] = antimalarial activity against Dd2 strain (AID 2302;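 active = growth inhibition above 50% at the single 2 µM test dose, taken to imply half-maximal potency below 2 µM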); conditions: P. falciparum Dd2 in RBCs, LDH growth readout, 72 h; at 2 µM; active compounds read high
[2] = HepG2 cytotoxicity, primary screen, cytotoxicity control for P. falciparum antimalarial project, cell-based, ATP luminescence (AID 2303;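 active = inhibition above 50%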); conditions: HepG2 viability, 24-48 h, at 10 µM, active compounds read high
[3] = target: L-lactate dehydrogenase (Plasmodium falciparum (isolate CDC / Honduras)) (UniProt Q27743); test: PfLDH activity inhibition – cell lysate, 3D7 strain, counter-screen for P. falciparum growth inhibition project (AID 2304); conditions: P. falciparum 3D7 crude extract, LDH APAD/NBT absorbance; at 2 µM; active compounds read high
Sequence of L-lactate dehydrogenase (Plasmodium falciparum (isolate CDC / Honduras)) (Q27743 whole entry, looked up): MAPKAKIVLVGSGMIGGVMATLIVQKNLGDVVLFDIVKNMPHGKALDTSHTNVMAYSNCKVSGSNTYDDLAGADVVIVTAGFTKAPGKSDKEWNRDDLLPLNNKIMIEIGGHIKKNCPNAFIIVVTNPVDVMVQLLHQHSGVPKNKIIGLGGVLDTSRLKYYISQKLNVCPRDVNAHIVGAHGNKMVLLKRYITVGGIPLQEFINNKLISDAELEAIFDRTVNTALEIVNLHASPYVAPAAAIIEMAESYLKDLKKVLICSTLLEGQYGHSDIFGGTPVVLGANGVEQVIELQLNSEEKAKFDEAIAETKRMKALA

[4] = inhibition of 3D7 malaria parasite growth – strain 3D7 (AID 2306); conditions: P. falciparum 3D7 erythrocytic growth, LDH absorbance, 72 h; at 2 µM; active compounds read high
[5] = target: Calcium-dependent protein kinase 1 (Plasmodium falciparum (isolate 3D7)) (UniProt P62344); test: PfCDPK1 kinase inhibitors, biochemical, TCAMS library (AID 1159585; cut-off not given, nearly all actives have IC50 up to about 0.98 µM;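 also: inhibitors leave more ATP so luminescence rises with inhibition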); conditions: recombinant PfCDPK1, Kinase-Glo ATP depletion luminescence
Sequence of Calcium-dependent protein kinase 1 (Plasmodium falciparum (isolate 3D7)) (P62344 whole entry, looked up): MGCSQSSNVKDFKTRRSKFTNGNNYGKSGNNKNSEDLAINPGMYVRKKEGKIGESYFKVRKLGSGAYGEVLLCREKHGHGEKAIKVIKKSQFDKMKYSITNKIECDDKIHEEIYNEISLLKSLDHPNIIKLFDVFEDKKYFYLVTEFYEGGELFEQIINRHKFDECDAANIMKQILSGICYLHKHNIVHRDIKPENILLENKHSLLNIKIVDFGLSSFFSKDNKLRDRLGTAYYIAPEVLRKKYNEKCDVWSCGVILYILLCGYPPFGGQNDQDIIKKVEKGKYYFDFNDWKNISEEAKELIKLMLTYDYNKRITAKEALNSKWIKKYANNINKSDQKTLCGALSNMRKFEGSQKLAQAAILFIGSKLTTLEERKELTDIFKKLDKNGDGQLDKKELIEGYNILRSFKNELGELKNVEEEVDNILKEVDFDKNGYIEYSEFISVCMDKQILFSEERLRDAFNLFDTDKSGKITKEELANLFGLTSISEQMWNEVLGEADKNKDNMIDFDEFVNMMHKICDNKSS

[6] = target: Plasmodium falciparum protein kinase 6 (PK6, PF3D7_1337100) (UniProt Q8IDW1); test: PfPK6 kinase inhibitors, biochemical, TCAMS library (AID 1159586); conditions: recombinant PfPK6, Kinase-Glo ATP depletion luminescence
Sequence of Plasmodium falciparum protein kinase 6 (PK6, PF3D7_1337100) (Q8IDW1 1-305): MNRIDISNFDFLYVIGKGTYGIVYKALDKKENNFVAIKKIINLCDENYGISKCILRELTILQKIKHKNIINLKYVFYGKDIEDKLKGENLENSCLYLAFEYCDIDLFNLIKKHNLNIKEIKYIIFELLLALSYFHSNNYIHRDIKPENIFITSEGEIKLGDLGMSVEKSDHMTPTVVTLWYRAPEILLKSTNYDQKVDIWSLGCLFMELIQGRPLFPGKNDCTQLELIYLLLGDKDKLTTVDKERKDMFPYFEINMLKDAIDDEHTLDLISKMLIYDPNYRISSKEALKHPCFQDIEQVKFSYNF

[7] = target: Protein kinase 7 (PK7), Plasmodium falciparum 3D7 (PF3D7_0213400) (UniProt Q7YTF7); test: inhibition of Plasmodium PK7 catalytic activity – biochemical, TCAMS antimalarial set, Kinase-Glo luminescence (AID 1159587); conditions: recombinant PfPK7, Kinase-Glo ATP depletion luminescence
Sequence of Protein kinase 7 (PK7), Plasmodium falciparum 3D7 (PF3D7_0213400) (Q7YTF7 1-343): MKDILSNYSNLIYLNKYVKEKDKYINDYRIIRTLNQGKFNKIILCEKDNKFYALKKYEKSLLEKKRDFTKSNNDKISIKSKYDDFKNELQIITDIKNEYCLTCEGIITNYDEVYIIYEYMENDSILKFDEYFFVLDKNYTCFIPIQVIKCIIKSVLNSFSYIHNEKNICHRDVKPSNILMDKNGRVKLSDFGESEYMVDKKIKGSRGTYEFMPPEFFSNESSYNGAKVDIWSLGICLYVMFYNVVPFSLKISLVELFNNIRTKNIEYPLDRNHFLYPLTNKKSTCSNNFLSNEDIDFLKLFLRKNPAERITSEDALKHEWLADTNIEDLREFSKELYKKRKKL

[8] = target: Calcium-dependent protein kinase 4 (Plasmodium falciparum (isolate 3D7)) (UniProt Q8IBS5); test: PfCDPK4 kinase inhibitors, biochemical, TCAMS library (AID 1159588; cut-off not given, nearly all actives have IC50 up to about 0.91 µM); conditions: recombinant PfCDPK4, Kinase-Glo ATP depletion luminescence
Sequence of Calcium-dependent protein kinase 4 (Plasmodium falciparum (isolate 3D7)) (Q8IBS5 whole entry, looked up): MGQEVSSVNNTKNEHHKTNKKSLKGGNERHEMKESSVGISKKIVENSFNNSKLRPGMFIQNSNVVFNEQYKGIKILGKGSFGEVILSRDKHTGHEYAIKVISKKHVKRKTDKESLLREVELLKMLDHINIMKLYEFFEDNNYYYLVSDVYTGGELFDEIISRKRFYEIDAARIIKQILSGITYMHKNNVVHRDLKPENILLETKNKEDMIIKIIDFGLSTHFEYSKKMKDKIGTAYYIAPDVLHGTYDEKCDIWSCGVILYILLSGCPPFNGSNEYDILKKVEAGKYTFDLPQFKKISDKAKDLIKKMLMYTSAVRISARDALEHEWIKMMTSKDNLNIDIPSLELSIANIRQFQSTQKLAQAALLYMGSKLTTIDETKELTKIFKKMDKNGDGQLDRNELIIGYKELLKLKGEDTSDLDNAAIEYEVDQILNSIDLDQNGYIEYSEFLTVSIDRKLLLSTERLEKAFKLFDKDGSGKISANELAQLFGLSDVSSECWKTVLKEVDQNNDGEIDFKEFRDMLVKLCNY

SMILES | growth inhibition [1] | inhibition [2] | inhibition [3] [%] | growth inhibition [4] | outcome [5] | outcome [6] | outcome [7] | outcome [8]
Cc1cc(N)nc2ccc(CNCCc3ccccc3Br)cc12 | 77% (active) | 28% | 7 | 102% (active) | inactive | inactive | inactive | inactive
CC(=O)Nc1ccc(OCCN(CC(C)(C)C)c2ccc(C#N)c(C(F)(F)F)c2)c(Cl)c1 | 93% (active) | -6% | -1 | 87% (active) | inactive | inactive | inactive | inactive
CC[C@H]1CN2CC[C@H]1C[C@H]2[C@H](O)c1cc(N2CCCC(C(=O)N(CC)CC)C2)nc2ccc(OC)cc12 (some centres undefined) | 99% (active) | -13% | -2 | 101% (active) | inactive | inactive | inactive | inactive
COC(=O)c1ccc(CC(C)NCC(O)c2cccc3ccccc23)cc1 (centres undefined) | 82% (active) | 3% | 4 | 96% (active) | inactive | inactive | inactive | inactive
Cc1ccc(CC(C)NCC(O)c2cccc(Cl)c2)cc1 (centres undefined) | 64% (active) | -4% | -1 | 93% (active) | inactive | inactive | inactive | inactive
Cc1[nH]c2cc(Cl)ccc2c1C1=CCN(CCCCC2(C)C(=O)Nc3ccccc32)CC1 (centres undefined) | 90% (active) | -3% | 0 | 94% (active) | inactive | inactive | inactive | inactive
CC[C@H]1CN2CC[C@H]1C[C@H]2[C@H](O)c1cc(-c2cccc(Cl)c2)nc2ccc(OC)cc12 | 99% (active) | 16% | 6 | 98% (active) | inactive | inactive | inactive | inactive
CCCCCCC(CC)c1cc(O)c2c(c1)OC(C)(C)c1ccncc1-2 (centres undefined) | 52% (active) | -1% | -6 | 94% (active) | inactive | inactive | inactive | inactive
COc1cccc(C=CC(=O)NC2CCC(CN3CCC(c4c[nH]c5ccccc45)CC3)CC2)c1OC (centres undefined) | 40% | 37% | -1 | 102% (active) | inactive | inactive | inactive | inactive
CCCCCc1cc(O)c2c3c(c(=O)oc2c1)CN(C)CC3 | 99% (active) | 4% | 4 | 101% (active) | inactive | inactive | inactive | inactive
CCOC(C(=O)OCC1CCCN1C(C)C)(c1ccccc1)c1ccccc1 (centres undefined) | 2% | -1% | -3 | 98% (active) | inactive | inactive | inactive | inactive
O=C(/C=C/c1ccc(Cl)c(Cl)c1)Nc1cccc(CN2CCC(c3c[nH]c4ccc(O)cc34)CC2)c1 | 90% (active) | 11% | 0 | 101% (active) | inactive | inactive | inactive | inactive
CC(=O)Nc1ccc(CN2CCC(N(C)c3cc(NC(=O)c4ccc(F)cc4)ccn3)CC2)cc1 | 5% | 0% | -1 | 95% (active) | inactive | inactive | inactive | inactive
Cc1[nH]c2ccccc2c1C1=CCN(CCN2CCCc3c(Br)cccc3C2=O)CC1 | 90% (active) | 10% | -1 | 95% (active) | inactive | inactive | inactive | inactive
Oc1ccc(CN2CCN(CCOC(c3ccccc3)c3ccccc3)CC2)cc1Cl | 77% (active) | 7% | 1 | 98% (active) | inactive | inactive | inactive | inactive
CC[C@H]1CN2CCc3cc(OC)c(OC)cc3[C@@H]2C[C@@H]1C[C@H]1NCCc2c1cc(OC)c(O)c2I | 101% (active) | 54% (active) | -4 | 101% (active) | inactive | inactive | inactive | inactive
Cc1cccc(N2CCN(Cc3cc(Cl)ccc3O)CC2)c1C | 96% (active) | -2% | 2 | 96% (active) | inactive | inactive | inactive | inactive
COc1ccc2[nH]cc(C3CCN(Cc4ccc(NC(=O)c5ccc(-c6ccccc6)cc5)cc4)CC3)c2c1 | 72% (active) | 24% | -6 | 101% (active) | inactive | inactive | inactive | inactive
Cc1[nH]c2ccc(O)cc2c1C1CCN(CC2CCC(NC(=O)/C=C/c3c(Cl)cccc3Cl)CC2)CC1 (centres undefined) | 93% (active) | 25% | -3 | 103% (active) | inactive | inactive | inactive | inactive

SMILES | growth inhibition [1] | inhibition [2] | inhibition [3] [%] | growth inhibition [4] | outcome [5] | outcome [6] | outcome [7] | outcome [8]
O=C(NC1CCC(CN2CCC(c3c[nH]c4ccccc34)CC2)CC1)c1ccc(-c2ccccc2[N+](=O)[O-])o1 (centres undefined) | 34% | 24% | -2 | 100% (active) | inactive | inactive | inactive | inactive
COc1ccc(C(=O)[C@H]2C[C@@H]2CN2CC=C(c3c[nH]c4ccccc34)CC2)cc1 | 89% (active) | 12% | 1 | 95% (active) | inactive | inactive | inactive | inactive
CS(=O)(=O)Nc1ccc2[nH]cc(C3CCN(CC4CCC(NC(=O)/C=C/c5ccc(Cl)c(Cl)c5)CC4)CC3)c2c1 (centres undefined) | 86% (active) | 22% | -3 | 100% (active) | inactive | inactive | inactive | inactive
N[C@@H](CCN1CCC(c2cccc(O)c2)CC1)Cc1ccc(F)c(F)c1 | 0% | 25% | -3 | 92% (active) | inactive | inactive | inactive | inactive
CCCCCc1cc(O)c2c(c1)OC(C)(C)c1ccncc1-2 | 57% (active) | -5% | -1 | 99% (active) | inactive | inactive | inactive | inactive
CCN1CCC(N2CCC(n3c(C)nc4cc(C(F)(F)F)ccc43)CC2)CC1 | 16% | 6% | 1 | 93% (active) | inactive | inactive | inactive | inactive
COc1cccc(C(=O)[C@H]2C[C@@H]2CN2CC=C(c3c[nH]c4cccc(Br)c34)CC2)c1 | 85% (active) | 22% | -3 | 96% (active) | inactive | inactive | inactive | inactive
OC1(CNCc2ccccc2)CCN(CCc2c[nH]c3ccc(F)cc23)CC1 | 4% | 39% | -2 | 100% (active) | inactive | inactive | inactive | inactive
CCOC(=O)c1c(C)n(C2CCCCCC2)c2cc(Br)c(O)cc12 | 45% | -1% | -1 | 87% (active) | inactive | inactive | inactive | inactive
CN(C)c1cccc(NC(=O)N[C@H]2N=C(c3ccccc3)c3ccccc3N(CC(=O)N3CCCC3)C2=O)c1 | 98% (active) | -5% | -4 | 98% (active) | inactive | inactive | inactive | inactive
CCCCCc1cc(O)c2c(c1)OC(C)(C)CC2C1=CCN(Cc2ccccc2)CC1 (centres undefined) | 79% (active) | 15% | -5 | 99% (active) | inactive | inactive | inactive | inactive
COc1cc(C=CC(=O)NC2CCC(CN3CCC(c4c[nH]c5ccccc45)CC3)CC2)cc(OC)c1 (centres undefined) | 90% (active) | 38% | -9 | 101% (active) | inactive | inactive | inactive | inactive
CCC(C)CN1CCC(N(C)c2cc(NC(=O)c3cccc(C)c3)ccn2)CC1 (centres undefined) | 14% | 1% | 1 | 93% (active) | inactive | inactive | inactive | inactive
CN(C)CCc1c[nH]c2ccc(C(=O)Nc3ccc(-c4ccncc4)cc3)cc12 | 46% | 23% | -7 | 99% (active) | inactive | inactive | inactive | inactive
N#Cc1ccc(N(CC(=O)NCCc2ccc(F)cc2)CC2CC2)c2ccccc12 | 23% | 28% | -2 | 91% (active) | inactive | inactive | inactive | inactive
CC[C@H]1CN2CC[C@H]1C[C@H]2[C@H](O)c1cc(-c2ccccc2F)nc2ccc(OC)cc12 | 98% (active) | 13% | 1 | 99% (active) | inactive | inactive | inactive | inactive
Cc1ccc(CC(C)NCC(O)c2cccc(C(F)(F)F)c2)c(C)c1 (centres undefined) | 99% (active) | 3% | -1 | 99% (active) | inactive | inactive | inactive | inactive
O=C(/C=C/c1ccc(Cl)c(Cl)c1)NCCC1CCC(N2CCC(c3c[nH]c4ccccc34)CC2)CC1 (centres undefined) | 99% (active) | 91% (active) | -1 | 102% (active) | inactive | inactive | inactive | inactive
CCCC(=O)c1c(O)c2ccccc2oc1=O | 1% | 11% | -5 | 93% (active) | inactive | inactive | inactive | inactive
